Results on 51 compounds are retold here after PubChem BioAssay (NCATS).

Structures are written as SMILES. A number with no mark means an inactive call. Results filed as inconclusive are left out. Active and inactive are the calls of the source. Unless noted, the call rests on the fitted dose curve; in most records, active means well fitted curve in either direction with a large enough effect (not every such curve was filed as active); inconclusive means small, poorly fitted or top-dose-only effect, or another doubt; inactive means flat fitted curve, though single readings scatter. Where only a bound is given, the exact number is not on record here.

Assay [1] is described as follows: AP1 Signaling Pathway (AID 357). Further: on the % scale 0 is the no-effect control and ±100 the full control effect. The note with it: ME-180 AP-1-bla reporter, EGF-induced, beta-lactamase ratio, 5 h; at 17.2 µM (top of the series) unless noted. Put shortly: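 Cells are seeded overnight, exposed to compound titrations and an EC50 level of EGF for 5 hours at 37 °C, then loaded with CCF4 dye for 2.5 hours. Beta-lactamase activity under the AP-1 element is read as a blue/green ratio.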

Assay [2] in a line: NFAT Signaling Pathway (AID 444).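 Further: carbachol stimulus at about its EC50 of 1 µM final; on the % scale 0 is the no-effect control and ±100 the full control effect.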 The conditions noted are these: Jurkat NFAT-bla M1, carbachol, beta-lactamase ratio, 5 h; at 17.2 µM (top of the series) unless noted. In short, it runs like this: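 Jurkat cells with NFAT-driven β-lactamase reporter and co-expressed M1 receptor, stimulated with carbachol (final 1 uM, ~EC50), compound titration, 5 h at 37 °C. CCF4 loaded 1 h at RT; 460/530 nm ratio gave %activity and AC50.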

The nature of assay [3]: Stat Signaling Pathway (AID 446).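 Further: ME-180 cervical cancer cells given 40 pM IL-6 alongside compound; SIE-controlled beta-lactamase reporter measured as 460/530 nm FRET emission ratio; on the % scale 0 is the no-effect control and ±100 the full control effect.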 The note with it: ME-180 (cervical carcinoma) SIE beta-lactamase reporter, IL-6 stimulated, 5 h; at 17.2 µM (top of the series) unless noted. Put shortly:
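IL-6/STAT signaling read in ME-180 cells via an SIE beta-lactamase reporter. Stimulus was 40 pM IL-6 (its AC50) for 5 hrs, so both activation and inhibition register.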

Assay [4] deals with Glucocorticoid receptor (Homo sapiens) (UniProt P04150). In words: GR-GFP Redistribution (AID 450;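 active means compounds whose dose series gives a full or clear partial fitted curve of increased nuclear translocation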; further: potency means the concentration at half of the fitted maximal effect).
Glucocorticoid receptor (Homo sapiens), sequence (P04150 whole entry, looked up): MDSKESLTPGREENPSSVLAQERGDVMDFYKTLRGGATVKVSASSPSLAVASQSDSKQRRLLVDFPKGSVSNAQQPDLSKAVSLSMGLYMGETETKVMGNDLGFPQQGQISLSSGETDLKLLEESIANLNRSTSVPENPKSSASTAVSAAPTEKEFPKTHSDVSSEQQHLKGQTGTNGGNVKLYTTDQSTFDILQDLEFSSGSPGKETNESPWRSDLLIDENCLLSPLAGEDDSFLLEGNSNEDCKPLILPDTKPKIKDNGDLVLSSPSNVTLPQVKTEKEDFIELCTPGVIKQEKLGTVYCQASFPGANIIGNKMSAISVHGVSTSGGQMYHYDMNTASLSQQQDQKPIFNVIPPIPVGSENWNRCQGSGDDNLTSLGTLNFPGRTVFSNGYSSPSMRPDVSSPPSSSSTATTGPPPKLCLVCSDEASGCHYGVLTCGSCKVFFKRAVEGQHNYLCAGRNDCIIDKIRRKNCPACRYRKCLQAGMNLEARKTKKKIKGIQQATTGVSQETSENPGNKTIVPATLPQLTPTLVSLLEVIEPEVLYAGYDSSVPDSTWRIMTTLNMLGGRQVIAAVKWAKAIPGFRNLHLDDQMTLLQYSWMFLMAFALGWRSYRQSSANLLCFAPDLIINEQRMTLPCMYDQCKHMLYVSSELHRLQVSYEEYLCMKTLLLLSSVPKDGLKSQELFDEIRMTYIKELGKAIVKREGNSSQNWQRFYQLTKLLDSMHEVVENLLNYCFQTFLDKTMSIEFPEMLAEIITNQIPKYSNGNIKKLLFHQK

On to `COc1ccccc1OCC(=O)Nc1ccc(S(=O)(=O)Nc2cc(C)nc(C)n2)cc1`, for which the activity change, negative = inhibition in assay [1] is -4.5%; in assay [2] it was -9.32%. The activity, negative = inhibition in assay [3] was -5.19%. Moreover, the Potency in assay [4] is over 20.6 µM.
With `COC(=O)c1cc(Br)c(=O)n(-c2cc(C)on2)c1`, the figures for the activity change, negative = inhibition in assay [1] and in assay [2] were 8.72% and 12.9%, respectively. Also, the activity, negative = inhibition in assay [3] was 7.11%. Besides, the Potency in assay [4] was over 20.6 µM.
For `C=CCNc1nc(-c2ccc(O)c(C(N)=O)c2)cs1`, in that order: -14.5%, 25.2%, -12.3% and over 20.6 µM.
In the case of `c1ccc(-c2nnc3sc(Cc4cccs4)nn23)cc1`, the activity change, negative = inhibition in assay [1] is -13.7%; in assay [2], -18.2%. Further, the activity, negative = inhibition in assay [3] is 16.7%. Moreover, the Potency in assay [4] is over 20.6 µM.
For `O=c1cc(O)nc2n1CCCS2`, in that order: 5%, -0.525%, -1.13% and over 20.6 µM.
Taken in the same sequence, the figures for `CCOC(=O)C1CCN(c2ncnc3c2cnn3-c2ccc(OC)cc2)CC1` were 4.62%, -5.45%, 1.28% and over 20.6 µM.
Taken in the same sequence, the figures for `COC(=O)NC(Nc1sc2c(c1C(N)=O)CCCC2)(C(=O)OC)C(F)(F)F` (centres undefined) were 2.66%, 11.9%, 5.04% and over 20.6 µM.
With `CC1(C)Cc2c(sc3c4nnnn4c4nnnn4c23)CO1`, the activity change, negative = inhibition is -28.3% in assay [1] and -96.8% (active) in assay [2]. Also, the activity, negative = inhibition in assay [3] was -26.4%. The Potency in assay [4] is over 20.6 µM.
Taken in the same sequence, the figures for `O=C(c1cncc(Br)c1)N1CCCc2ccccc21` were 2.83%, -6.51%, -1.14% and over 20.6 µM.
For the compound `COc1cccc(/C=C2/CN(C)CC3=C2OC(N)=C(C#N)C3c2cccc(OC)c2)c1` (centres undefined), the activity change, negative = inhibition is -20.4% in assay [1] and -0.393% in assay [2]. Further, the activity, negative = inhibition in assay [3] was -1.9%. Further, the Potency in assay [4] is over 20.6 µM.
With `CCC(=O)N(Cc1cccs1)C1CCOC(C)(C)C1` (centres undefined), the activity change, negative = inhibition in assay [1] was -6.24%; in assay [2], -16.2%. For the same compound, the activity, negative = inhibition in assay [3] is -2.05%. In assay [4], the Potency was over 20.6 µM.
For `C=CCOC(=O)C1=C(C)NC(SCC(=O)Nc2ccc(C)c(Cl)c2)=C(C#N)C1c1ccco1` (centres undefined), in that order: -4.79%, 7.32%, 6.22% and over 20.6 µM.
Taken in the same sequence, the figures for `O=C1CC(c2ccccc2)NC(=O)N1` (centres undefined) were 8.17%, -2.15%, -0.378% and over 20.6 µM.
For `CC1CN(C2CCN(S(=O)(=O)c3ccc4ccccc4c3)CC2)CC(C)O1` (centres undefined), in that order: -3.99%, -12.1%, -8.2% and over 20.6 µM.
On to `O=C1c2ccccc2C(=O)N1CCN1CCc2ccccc21`, for which the results for the activity change, negative = inhibition in assay [1] and in assay [2] were -29% and 1.23%, respectively. The activity, negative = inhibition in assay [3] was -3.43%. The Potency in assay [4] is over 20.6 µM.
Taken in the same sequence, the figures for `COc1nnnc2c1sc1nc(N3CCOCC3)c3c(c12)CC(C)(C)OC3` were -3.49%, -9.1%, -7.42% and over 20.6 µM.
As for `N#Cc1c2c(c(-c3ccco3)[nH]c1=O)CCCC2`, the values for the activity change, negative = inhibition in assay [1] and in assay [2] were -0.634% and 10.5%, respectively. In assay [3], the activity, negative = inhibition is -2.06%. The Potency in assay [4] was over 20.6 µM.
Taken in the same sequence, the figures for `Nc1nc(NC(=O)Cc2ccccc2)nn1-c1ccccc1` were 5.76%, 9.17%, 4.24% and over 20.6 µM.
Taken in the same sequence, the figures for `O=C(Nc1nc(=O)c2ccccc2s1)c1ccccc1` were -10.8%, -15.9%, -3.03% and over 20.6 µM.
For `O=C1[C@@H]2[C@H](C(=O)N1n1cnnc1)[C@H]1C=C[C@@H]2C1`, in that order: -2.82%, 1.6%, 3.44% and over 20.6 µM.
`O=C(Nc1ccccn1)NC(C(F)(F)F)C(F)(F)F`: the activity change, negative = inhibition in assay [1] is -3.59%; in assay [2], 6.68%. For the same compound, in assay [3], the activity, negative = inhibition was -3.68%. For the same compound, in assay [4], the Potency was over 20.6 µM.
As for `CNC(=O)CCn1nc(-c2ccccc2)c2ccccc2c1=O`, the activity change, negative = inhibition in assay [1] was 5.34%; in assay [2] it was -2.43%. In assay [3], the activity, negative = inhibition is 1.15%. Further, the Potency in assay [4] was over 20.6 µM.
For `COc1ccc(C(=O)N2CCCC(c3ccccc3)C2)cc1` (centres undefined), in that order: -9.81%, 18.5%, 2.57% and over 20.6 µM.
For `Cc1cc(=O)n(CCC(=O)O)c2ccccc12`, in that order: 4.89%, 1.73%, 3.32% and over 20.6 µM.
For `CCN1CCc2c(C#N)c(N3CCOCC3)nc(NCCO)c2C1`, in that order: 0.329%, 3.49%, 11.3% and over 20.6 µM.
For the compound `COc1cccc(C2C(C#N)=C(N)Oc3cc(C)[nH]c(=O)c32)c1OC` (centres undefined), the activity change, negative = inhibition in assay [1] was -18.5%; in assay [2], 0.0621%. Further, the activity, negative = inhibition in assay [3] was -3.84%. Besides, the Potency in assay [4] is over 20.6 µM.
Taken in the same sequence, the figures for `COc1cccc(Cn2c(NCc3ccccn3)nc3c2c(=O)n(C)c(=O)n3C)c1` were -10.2%, 7.02%, -15.6% and over 20.6 µM.
Taken in the same sequence, the figures for `CN1c2ccccc2N(C)C1c1c(O)ccc2ccccc12` were -1.37%, -27.9%, -4.67% and over 20.6 µM.
On to `CN1C(=O)N(c2ccccc2)C(Nc2nncs2)C1(C)C` (centres undefined), for which the activity change, negative = inhibition in assay [1] is 2.23%; in assay [2], -8.24%. Further, in assay [3], the activity, negative = inhibition is -1.47%. Also, the Potency in assay [4] is over 20.6 µM.
With `CCCOc1ccc(/C(O)=C2/C(=O)C(=O)N(CCCn3ccnc3)C2c2cccs2)cc1` (centres undefined), the activity change, negative = inhibition in assay [1] is -14.1%; in assay [2], 2.88%. Also, the activity, negative = inhibition in assay [3] was 6%. Besides, the Potency in assay [4] is over 20.6 µM.
As for `Cn1c(=O)c2c(nc(Br)n2Cc2ccc3ccccc3c2)n(C)c1=O`, the results for the activity change, negative = inhibition in assay [1] and in assay [2] were -1.43% and -13.6%, respectively. For the same compound, the activity, negative = inhibition in assay [3] was -5.3%. In assay [4], the Potency was over 20.6 µM.
Taken in the same sequence, the figures for `O=C(C1=C(O)C(=O)N(CCN2CCOCC2)C1c1cccnc1)c1cc2ccccc2o1` (centres undefined) were 8.94%, -4.55%, 3.87% and over 20.6 µM.
Taken in the same sequence, the figures for `O=c1c(F)cn(C2CCCO2)c(=O)n1Cc1ccccc1Cl` (centres undefined) were 0.0939%, -19.1%, 11.6% and over 20.6 µM.
For `Nc1ncnc2nc(SCc3ccccc3)[nH]c12`, in that order: -9.21%, -4.19%, -9.74% and over 20.6 µM.
Take `CC(C)CC(=O)Nc1ccccc1N1CCCC1`: the activity change, negative = inhibition was 8.1% in assay [1] and 8.79% in assay [2]. In addition, the activity, negative = inhibition in assay [3] is 0.417%. The Potency in assay [4] is over 20.6 µM.
Taken in the same sequence, the figures for `CC(=O)c1c(C)c2c(n1CCN(C)C)CCCC2` were 123% [activator] (active), -7.5%, 9.43% and over 20.6 µM.
For `COc1ccc(C(=O)NCCCCCC(=O)O)cc1OC`, in that order: 5.18%, -3.46%, 2.88% and over 20.6 µM.
For `CCOC(=O)c1c(C)n(C)c2ccc(OC)c(NC(=O)CN3CCC4(CC3)OCCO4)c12`, in that order: -3.92%, 1.31%, 3.03% and over 20.6 µM.
As to `Cc1cccc(C)c1NC(=O)CSCC(=O)c1ccc(O)c(O)c1`, the activity change, negative = inhibition in assay [1] was -12.4%; in assay [2], 22.8%. Moreover, the activity, negative = inhibition in assay [3] is -19.4%. Also, the Potency in assay [4] is over 20.6 µM.
Taken in the same sequence, the figures for `CCCCCCOc1ccc(N2C(=O)CC(N3CCN(C(=O)c4ccco4)CC3)C2=O)cc1` (centres undefined) were -1.51%, 13.8%, -13.2% and over 20.6 µM.
For `Cc1ccc(N2C(=O)C3ON(c4ccccc4)C(c4ccncc4)C3C2=O)c(C)c1` (centres undefined), in that order: 4.43%, 26.3%, 0.652% and over 20.6 µM.
In the case of `CCOC(=O)C(NC=O)(NC(C)(C)C)C(=O)OCC`, the activity change, negative = inhibition was -2.44% in assay [1] and 4.66% in assay [2]. Also, in assay [3], the activity, negative = inhibition is 24.2%. Moreover, in assay [4], the Potency is over 20.6 µM.
Taken in the same sequence, the figures for `O=C(CN1C(=O)c2ccccc2C1=O)NCc1ccccn1` were -3.27%, 16.6%, 10.5% and over 20.6 µM.
`CC(C)C1C(C#N)=C(N)Oc2n[nH]c(C(C)(C)C)c21` (centres undefined): the activity change, negative = inhibition in assay [1] is -20.9%; in assay [2], -6.87%. Further, the activity, negative = inhibition in assay [3] was -18.4%. Besides, the Potency in assay [4] was over 20.6 µM.
For `Cc1cc(C)n(Cc2cc(C)c(Cn3nc(C)cc3C)cc2C)n1`, in that order: 14.4%, -3.13%, -5.55% and over 20.6 µM.
For `CC(=O)/C=C(\C)NCCNc1c(F)c(F)c(CO)c(F)c1F`, in that order: -4.08%, 1.05%, -2.87% and over 20.6 µM.
Taken in the same sequence, the figures for `COc1cccc(C(=O)NCC(=O)n2nc(C)cc2C)c1` were 23.4%, -4.99%, 16.7% and over 20.6 µM.
In the case of `Cc1csc2nc(CSc3nc4ccccc4o3)cn12`, the activity change, negative = inhibition is -11.6% in assay [1] and -1.77% in assay [2]. For the same compound, the activity, negative = inhibition in assay [3] was 4.59%. In addition, the Potency in assay [4] was over 20.6 µM.
Taken in the same sequence, the figures for `COC(=O)c1c(C)[nH]c(C(=O)OCc2ccc(F)cc2)c1C` were 14.7%, 5.66%, -8.92% and over 20.6 µM.
For `CCC1(C)Cc2c(sc3[nH]c(=O)[nH]c(=O)c23)CS1` (centres undefined), in that order: 6.31%, 6.7%, -2.55% and over 20.6 µM.
For `CCN(CC)CCN1C(=O)C(O)=C(C(=O)c2ccco2)C1c1ccccn1` (centres undefined), in that order: -3.97%, -0.0336%, 3.83% and over 20.6 µM.
